Common to all, as to experiment: DAPPL (digital affinity profiling via proximity ligation, sequencing); 10 mM Tris-HCl pH 7.5, 50 mM NaCl, 1 mM DTT, 4% glycerol, room temperature, 30 min; GST-TFs on glutathione beads, 16-mer random dsDNA library, 0.1% formaldehyde crosslink after washing; high values mean tight binding
For assay [1], the target named is T1, FLI1 (Homo sapiens, UniProt Q01543 1-452).
T1 sequence: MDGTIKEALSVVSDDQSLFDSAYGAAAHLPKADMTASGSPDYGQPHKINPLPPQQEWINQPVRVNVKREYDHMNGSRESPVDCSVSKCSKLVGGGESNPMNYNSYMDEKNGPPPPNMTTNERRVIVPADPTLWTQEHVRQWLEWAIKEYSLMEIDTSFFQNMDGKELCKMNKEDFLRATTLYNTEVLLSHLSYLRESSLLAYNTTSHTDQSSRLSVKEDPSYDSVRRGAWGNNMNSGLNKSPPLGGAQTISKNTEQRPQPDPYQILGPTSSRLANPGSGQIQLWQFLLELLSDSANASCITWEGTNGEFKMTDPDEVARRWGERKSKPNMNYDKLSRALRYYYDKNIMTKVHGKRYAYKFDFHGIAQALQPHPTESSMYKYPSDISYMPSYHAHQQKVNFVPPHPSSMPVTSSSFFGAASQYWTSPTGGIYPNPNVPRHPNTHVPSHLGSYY
The settings on record: protein: recombinant; tags: N-terminal GST; dsDNA, one strand shown. An outline of the steps: (§1)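 Pools were built from human transcription factors expressed in yeast as GST fusions, captured on glutathione beads and DNA-barcoded, along with a tag-only sample. Incubation with 200 nmole of a 16-mer random double-stranded DNA library lasted 30 min at room temperature in Tris/NaCl/DTT/glycerol buffer, and was followed by washing, 0.1% formaldehyde crosslinking, proximity ligation, PCR amplification and Illumina NextSeq500 sequencing. Binding signal is the quotient of each hexamer's read frequency for a factor and its frequency for the tag-only sample.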

Assay [2] addresses T2, ELK1 (Homo sapiens, UniProt P19419 1-428).
T2 sequence: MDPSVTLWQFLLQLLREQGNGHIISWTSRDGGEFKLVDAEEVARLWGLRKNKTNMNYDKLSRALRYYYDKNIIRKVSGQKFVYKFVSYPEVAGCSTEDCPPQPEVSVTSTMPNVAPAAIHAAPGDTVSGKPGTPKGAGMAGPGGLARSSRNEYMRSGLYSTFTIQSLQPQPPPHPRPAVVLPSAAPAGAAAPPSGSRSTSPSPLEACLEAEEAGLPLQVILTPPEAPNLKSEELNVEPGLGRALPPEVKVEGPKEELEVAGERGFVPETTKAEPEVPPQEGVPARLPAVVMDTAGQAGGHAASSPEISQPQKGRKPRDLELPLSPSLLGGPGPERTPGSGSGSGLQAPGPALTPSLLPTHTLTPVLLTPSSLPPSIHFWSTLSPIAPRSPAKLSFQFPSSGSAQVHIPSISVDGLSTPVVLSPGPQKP
To be noted: protein: recombinant; tags: N-terminal GST; dsDNA, one strand shown. An outline of the steps:
as §1

Assay [3] has as its target T3, GABPA (Homo sapiens, UniProt Q06546 1-454).
T3 sequence: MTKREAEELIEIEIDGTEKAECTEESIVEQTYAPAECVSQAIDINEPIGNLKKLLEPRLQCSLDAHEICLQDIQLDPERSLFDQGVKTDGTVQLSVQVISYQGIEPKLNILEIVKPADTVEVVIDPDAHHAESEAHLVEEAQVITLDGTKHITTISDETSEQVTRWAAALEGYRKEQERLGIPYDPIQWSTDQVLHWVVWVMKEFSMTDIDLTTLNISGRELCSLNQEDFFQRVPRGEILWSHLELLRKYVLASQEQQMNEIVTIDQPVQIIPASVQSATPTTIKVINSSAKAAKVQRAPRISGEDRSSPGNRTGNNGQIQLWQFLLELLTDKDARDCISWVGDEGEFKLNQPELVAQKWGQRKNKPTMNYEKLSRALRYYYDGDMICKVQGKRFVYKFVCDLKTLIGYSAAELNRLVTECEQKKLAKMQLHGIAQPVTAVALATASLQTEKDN
The settings on record: protein: recombinant; tags: N-terminal GST; dsDNA, one strand shown. Summed up:
as §1

In assay [4] the target is T4, ERG (Homo sapiens, UniProt P11308 1-479).
T4 sequence: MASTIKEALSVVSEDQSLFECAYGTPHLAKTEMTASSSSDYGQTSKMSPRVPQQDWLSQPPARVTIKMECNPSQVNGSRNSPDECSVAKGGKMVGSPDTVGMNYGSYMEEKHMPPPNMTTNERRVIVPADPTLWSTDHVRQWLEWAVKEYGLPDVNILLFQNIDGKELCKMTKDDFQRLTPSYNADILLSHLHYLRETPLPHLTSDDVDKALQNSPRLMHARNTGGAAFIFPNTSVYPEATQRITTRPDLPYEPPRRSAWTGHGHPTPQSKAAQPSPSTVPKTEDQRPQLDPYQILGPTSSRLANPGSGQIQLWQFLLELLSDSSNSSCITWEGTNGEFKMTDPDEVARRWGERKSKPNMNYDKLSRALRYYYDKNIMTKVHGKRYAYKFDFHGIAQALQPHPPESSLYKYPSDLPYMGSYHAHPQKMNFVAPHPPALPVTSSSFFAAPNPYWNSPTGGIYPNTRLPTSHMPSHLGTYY
To be noted: protein: recombinant; tags: N-terminal GST; dsDNA, one strand shown. Summed up:
as §1

For assay [5], the target named is ELF1 (Homo sapiens, UniProt P32519 1-619). To be noted: protein: recombinant; tags: N-terminal GST; dsDNA, one strand shown. Summed up: as §1
Sequence of ELF1 (P32519 whole entry): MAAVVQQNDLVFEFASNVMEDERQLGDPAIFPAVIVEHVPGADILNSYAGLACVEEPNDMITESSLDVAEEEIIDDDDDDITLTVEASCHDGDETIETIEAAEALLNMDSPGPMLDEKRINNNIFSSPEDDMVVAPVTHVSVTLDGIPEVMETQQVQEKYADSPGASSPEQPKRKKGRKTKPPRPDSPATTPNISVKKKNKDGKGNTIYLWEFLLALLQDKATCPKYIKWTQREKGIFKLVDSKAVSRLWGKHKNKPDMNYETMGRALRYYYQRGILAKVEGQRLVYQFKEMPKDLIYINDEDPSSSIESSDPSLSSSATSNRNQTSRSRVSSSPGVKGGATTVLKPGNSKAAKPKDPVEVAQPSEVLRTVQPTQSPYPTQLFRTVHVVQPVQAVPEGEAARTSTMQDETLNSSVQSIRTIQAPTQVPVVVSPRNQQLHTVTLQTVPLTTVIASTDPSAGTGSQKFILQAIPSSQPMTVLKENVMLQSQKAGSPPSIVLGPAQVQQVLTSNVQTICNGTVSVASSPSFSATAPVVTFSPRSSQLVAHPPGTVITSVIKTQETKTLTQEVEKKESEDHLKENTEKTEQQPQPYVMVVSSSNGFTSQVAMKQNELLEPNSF
The target in assay [6] is T5, EHF (Homo sapiens, UniProt Q9NZC4 1-300).
T5 sequence: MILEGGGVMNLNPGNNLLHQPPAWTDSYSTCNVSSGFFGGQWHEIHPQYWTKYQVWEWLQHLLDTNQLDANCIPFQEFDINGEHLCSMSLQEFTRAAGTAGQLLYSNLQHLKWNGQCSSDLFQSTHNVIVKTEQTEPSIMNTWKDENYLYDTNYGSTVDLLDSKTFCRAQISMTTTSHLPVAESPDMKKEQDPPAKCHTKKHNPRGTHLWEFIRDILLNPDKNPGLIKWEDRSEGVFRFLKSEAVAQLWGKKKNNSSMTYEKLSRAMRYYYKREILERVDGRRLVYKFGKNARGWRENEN
The settings on record: protein: recombinant; tags: N-terminal GST; dsDNA, one strand shown. Summed up:
as §1

Assay [7] concerns the target SPI1 (Homo sapiens, UniProt P17947 1-270). To be noted: protein: recombinant; tags: N-terminal GST; dsDNA, one strand shown. An outline of the steps: as §1
For assay [8], the target named is SPIB (Homo sapiens, UniProt Q01892 1-262). To be noted: protein: recombinant; tags: N-terminal GST; dsDNA, one strand shown. Summed up:
as §1

For assay [9], the target named is T6, ELK3 (Homo sapiens, UniProt P41970 1-407).
T6 sequence: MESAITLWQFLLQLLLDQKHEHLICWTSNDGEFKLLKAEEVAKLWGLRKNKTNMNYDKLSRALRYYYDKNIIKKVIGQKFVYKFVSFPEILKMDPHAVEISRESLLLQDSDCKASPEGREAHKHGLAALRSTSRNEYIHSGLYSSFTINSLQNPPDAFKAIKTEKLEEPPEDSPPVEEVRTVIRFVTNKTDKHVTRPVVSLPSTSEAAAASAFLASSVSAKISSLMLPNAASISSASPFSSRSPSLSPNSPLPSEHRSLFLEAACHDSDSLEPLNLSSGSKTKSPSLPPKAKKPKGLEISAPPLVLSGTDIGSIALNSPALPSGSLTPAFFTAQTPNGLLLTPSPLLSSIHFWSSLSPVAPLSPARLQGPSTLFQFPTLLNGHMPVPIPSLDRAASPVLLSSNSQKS
To be noted: protein: recombinant; tags: N-terminal GST; dsDNA, one strand shown. An outline of the steps:
as §1

Assay [10] concerns the target T7, FEV (Homo sapiens, UniProt Q99581 1-238).
T7 sequence: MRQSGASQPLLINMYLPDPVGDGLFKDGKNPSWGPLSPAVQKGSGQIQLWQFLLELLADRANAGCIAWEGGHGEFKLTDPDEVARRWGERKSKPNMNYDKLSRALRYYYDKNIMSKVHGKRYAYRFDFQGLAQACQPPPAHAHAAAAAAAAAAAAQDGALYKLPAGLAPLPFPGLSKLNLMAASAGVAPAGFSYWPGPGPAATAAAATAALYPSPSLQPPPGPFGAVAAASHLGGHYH
To be noted: protein: recombinant; tags: N-terminal GST; dsDNA, one strand shown. Summed up: as §1

For assay [11], the target named is ETV5 (Homo sapiens, UniProt P41161 1-510). The settings on record: protein: recombinant; tags: N-terminal GST; dsDNA, one strand shown. Summed up: as §1
Sequence of ETV5 (P41161 whole entry): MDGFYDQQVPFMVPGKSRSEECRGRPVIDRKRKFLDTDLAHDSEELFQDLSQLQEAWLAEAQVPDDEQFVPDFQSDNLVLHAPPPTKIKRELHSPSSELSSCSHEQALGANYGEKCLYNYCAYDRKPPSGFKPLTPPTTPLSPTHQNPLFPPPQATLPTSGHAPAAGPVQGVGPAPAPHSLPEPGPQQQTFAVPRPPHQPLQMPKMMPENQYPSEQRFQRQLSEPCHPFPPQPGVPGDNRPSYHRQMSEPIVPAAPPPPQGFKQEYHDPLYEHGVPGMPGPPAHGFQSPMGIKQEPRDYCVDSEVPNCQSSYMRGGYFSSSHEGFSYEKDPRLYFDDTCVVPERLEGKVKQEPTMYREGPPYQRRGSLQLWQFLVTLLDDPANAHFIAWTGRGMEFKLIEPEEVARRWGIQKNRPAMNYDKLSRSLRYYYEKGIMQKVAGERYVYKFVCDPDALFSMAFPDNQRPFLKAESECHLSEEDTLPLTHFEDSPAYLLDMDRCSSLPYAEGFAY
Assay [12] deals with HSF1 (Homo sapiens, UniProt Q00613 1-529). The settings on record: protein: recombinant; tags: N-terminal GST; chain copies: 3; dsDNA, one strand shown. An outline of the steps:
as §1

The target of assay [13] is T8, SPIC (Homo sapiens, UniProt Q8N5J4 1-248).
T8 sequence: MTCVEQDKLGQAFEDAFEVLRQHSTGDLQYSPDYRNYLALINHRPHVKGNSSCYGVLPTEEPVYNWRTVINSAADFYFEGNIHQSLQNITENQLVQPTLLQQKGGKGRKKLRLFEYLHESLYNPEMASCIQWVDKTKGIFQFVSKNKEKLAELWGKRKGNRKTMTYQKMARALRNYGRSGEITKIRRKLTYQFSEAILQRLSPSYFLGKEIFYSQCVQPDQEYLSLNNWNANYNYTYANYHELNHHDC
To be noted: protein: recombinant; tags: N-terminal GST; dsDNA, one strand shown. Summed up:
as §1

Assay [14] deals with ELF4 (Homo sapiens, UniProt Q99607 1-663). To be noted: protein: recombinant; tags: N-terminal GST; dsDNA, one strand shown. Summed up:
as §1

Assay [15] has as its target T9, ELK4 (Homo sapiens, UniProt P28324-2 1-405).
T9 sequence: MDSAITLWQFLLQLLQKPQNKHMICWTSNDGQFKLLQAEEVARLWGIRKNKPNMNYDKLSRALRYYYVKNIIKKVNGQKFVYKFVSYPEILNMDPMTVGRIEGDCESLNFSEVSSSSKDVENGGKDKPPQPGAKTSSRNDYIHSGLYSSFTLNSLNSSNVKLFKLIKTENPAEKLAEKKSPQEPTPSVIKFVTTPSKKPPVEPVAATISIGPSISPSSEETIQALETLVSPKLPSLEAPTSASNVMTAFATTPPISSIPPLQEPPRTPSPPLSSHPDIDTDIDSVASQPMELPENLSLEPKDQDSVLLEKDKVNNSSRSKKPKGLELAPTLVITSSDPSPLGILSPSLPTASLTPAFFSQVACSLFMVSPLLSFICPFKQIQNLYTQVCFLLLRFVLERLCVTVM
To be noted: protein: recombinant; tags: N-terminal GST; dsDNA, one strand shown. An outline of the steps:
as §1

The target in assay [16] is T10, ETV2 (Homo sapiens, UniProt O00321 1-342).
T10 sequence: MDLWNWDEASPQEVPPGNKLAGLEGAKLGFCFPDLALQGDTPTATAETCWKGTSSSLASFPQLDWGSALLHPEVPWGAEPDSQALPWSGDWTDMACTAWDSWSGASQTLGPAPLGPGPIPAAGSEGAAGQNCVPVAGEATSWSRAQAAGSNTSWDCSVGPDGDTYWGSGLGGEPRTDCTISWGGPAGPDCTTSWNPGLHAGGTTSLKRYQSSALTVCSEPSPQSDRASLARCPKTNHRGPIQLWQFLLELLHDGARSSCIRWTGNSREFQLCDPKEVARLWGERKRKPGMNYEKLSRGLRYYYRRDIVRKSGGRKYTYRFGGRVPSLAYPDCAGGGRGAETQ
To be noted: protein: recombinant; tags: N-terminal GST; dsDNA, one strand shown. An outline of the steps: as §1

The target of assay [17] is T11, ELF3 (Homo sapiens, UniProt P78545 1-371).
T11 sequence: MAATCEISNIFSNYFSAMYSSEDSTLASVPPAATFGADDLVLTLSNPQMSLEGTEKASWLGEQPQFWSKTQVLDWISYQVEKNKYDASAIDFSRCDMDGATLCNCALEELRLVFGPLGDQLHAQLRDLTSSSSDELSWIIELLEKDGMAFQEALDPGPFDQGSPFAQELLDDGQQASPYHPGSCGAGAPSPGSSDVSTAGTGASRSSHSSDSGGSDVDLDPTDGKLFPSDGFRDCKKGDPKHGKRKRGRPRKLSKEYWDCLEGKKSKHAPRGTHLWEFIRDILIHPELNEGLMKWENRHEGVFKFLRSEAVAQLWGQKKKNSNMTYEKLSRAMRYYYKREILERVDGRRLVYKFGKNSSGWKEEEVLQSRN
To be noted: protein: recombinant; tags: N-terminal GST; dsDNA, one strand shown. An outline of the steps:
as §1

In assay [18] the target is ETV1 (Homo sapiens, UniProt P50549 1-477). To be noted: protein: recombinant; tags: N-terminal GST; dsDNA, one strand shown. An outline of the steps:
as §1

Sequence of ETV1 (P50549 whole entry): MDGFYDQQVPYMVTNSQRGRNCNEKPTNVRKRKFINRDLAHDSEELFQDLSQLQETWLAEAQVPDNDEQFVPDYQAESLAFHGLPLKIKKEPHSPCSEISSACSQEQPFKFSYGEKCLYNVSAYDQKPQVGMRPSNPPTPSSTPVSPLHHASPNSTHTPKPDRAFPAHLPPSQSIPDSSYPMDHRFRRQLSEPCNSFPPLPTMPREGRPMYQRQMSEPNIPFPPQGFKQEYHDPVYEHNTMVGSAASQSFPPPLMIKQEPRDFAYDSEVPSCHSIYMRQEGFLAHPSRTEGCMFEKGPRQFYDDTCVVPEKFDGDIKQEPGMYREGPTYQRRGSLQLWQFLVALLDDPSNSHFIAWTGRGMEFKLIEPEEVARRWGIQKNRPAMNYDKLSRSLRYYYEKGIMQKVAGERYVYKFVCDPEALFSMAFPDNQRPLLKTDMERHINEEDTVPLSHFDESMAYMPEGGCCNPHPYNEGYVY
Sequence of SPIB (Q01892 whole entry): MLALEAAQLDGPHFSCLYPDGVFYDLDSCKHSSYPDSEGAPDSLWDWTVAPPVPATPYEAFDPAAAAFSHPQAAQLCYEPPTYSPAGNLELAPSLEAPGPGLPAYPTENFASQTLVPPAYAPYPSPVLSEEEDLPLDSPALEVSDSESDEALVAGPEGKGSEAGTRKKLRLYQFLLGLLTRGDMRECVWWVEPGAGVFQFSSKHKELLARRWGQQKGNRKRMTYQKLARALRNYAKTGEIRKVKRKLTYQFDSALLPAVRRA
Sequence of HSF1 (Q00613 whole entry): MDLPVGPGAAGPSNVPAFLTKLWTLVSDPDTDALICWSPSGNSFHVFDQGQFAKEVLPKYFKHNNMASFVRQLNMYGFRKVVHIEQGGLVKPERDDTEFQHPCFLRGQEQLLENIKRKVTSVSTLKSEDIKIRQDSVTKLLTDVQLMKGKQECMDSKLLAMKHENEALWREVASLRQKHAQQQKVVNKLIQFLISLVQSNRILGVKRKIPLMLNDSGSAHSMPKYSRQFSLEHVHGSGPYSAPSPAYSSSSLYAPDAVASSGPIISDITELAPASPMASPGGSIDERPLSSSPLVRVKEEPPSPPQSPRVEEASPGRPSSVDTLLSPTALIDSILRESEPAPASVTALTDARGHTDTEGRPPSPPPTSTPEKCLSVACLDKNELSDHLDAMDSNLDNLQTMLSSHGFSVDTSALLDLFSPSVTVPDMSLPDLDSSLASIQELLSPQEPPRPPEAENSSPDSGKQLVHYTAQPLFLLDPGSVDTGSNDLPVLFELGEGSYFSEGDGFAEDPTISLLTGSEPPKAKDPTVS
Sequence of ELF4 (Q99607 whole entry): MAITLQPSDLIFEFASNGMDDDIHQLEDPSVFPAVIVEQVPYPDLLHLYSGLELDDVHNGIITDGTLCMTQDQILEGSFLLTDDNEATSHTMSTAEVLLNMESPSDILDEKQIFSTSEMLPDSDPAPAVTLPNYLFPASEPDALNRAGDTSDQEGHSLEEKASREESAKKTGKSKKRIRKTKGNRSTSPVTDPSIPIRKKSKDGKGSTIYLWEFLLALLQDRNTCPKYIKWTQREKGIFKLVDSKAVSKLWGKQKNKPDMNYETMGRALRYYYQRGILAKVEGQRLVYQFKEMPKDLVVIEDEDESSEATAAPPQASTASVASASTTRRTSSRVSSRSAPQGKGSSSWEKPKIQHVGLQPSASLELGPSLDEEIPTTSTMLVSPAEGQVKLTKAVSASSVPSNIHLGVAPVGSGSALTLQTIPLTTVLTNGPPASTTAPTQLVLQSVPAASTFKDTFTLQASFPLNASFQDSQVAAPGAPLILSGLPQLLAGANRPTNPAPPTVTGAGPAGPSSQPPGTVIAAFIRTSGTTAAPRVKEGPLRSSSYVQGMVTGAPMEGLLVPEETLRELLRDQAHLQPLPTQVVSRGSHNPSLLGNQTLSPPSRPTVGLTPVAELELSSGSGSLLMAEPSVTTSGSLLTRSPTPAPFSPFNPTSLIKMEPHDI

For CTGAAG, the binding signal is 1.02 fold enrichment (6-mer frequency, TF over GST control) in [1]; 1.14 fold enrichment (6-mer frequency, TF over GST control) in [2]; 1.11 fold enrichment (6-mer frequency, TF over GST control) in assay [3]; 1.08 fold enrichment (6-mer frequency, TF over GST control) in assay [4]; 1.11 fold enrichment (6-mer frequency, TF over GST control) in [5]; 1.02 fold enrichment (6-mer frequency, TF over GST control) in [6]. The binding signal in assay [7] is 1.05 fold enrichment (6-mer frequency, TF over GST control); in assay [8], 1.04 fold enrichment (6-mer frequency, TF over GST control); in [9], 1.01 fold enrichment (6-mer frequency, TF over GST control); in assay [10], 1.05 fold enrichment (6-mer frequency, TF over GST control); in assay [11] it was 1.06 fold enrichment (6-mer frequency, TF over GST control); in assay [12], 1.11 fold enrichment (6-mer frequency, TF over GST control). The binding signal in assay [13] is 1.01 fold enrichment (6-mer frequency, TF over GST control); in [14] it was 1.11 fold enrichment (6-mer frequency, TF over GST control); in assay [15] it was 1.05 fold enrichment (6-mer frequency, TF over GST control); in [16] it was 1.09 fold enrichment (6-mer frequency, TF over GST control); in [17], 1.18 fold enrichment (6-mer frequency, TF over GST control); in [18], 1.08 fold enrichment (6-mer frequency, TF over GST control).

These data come from publication PMC7862700, “An all-to-all approach to the identification of sequence-specific readers for epigenetic DNA modifications on cytosine”.
